Key:
Experiment in all cases: PBM binding z-score (relative to random genomic background probes); higher = stronger binding; sequences stand for … in GC…GCGATTGACAGCGTAGAATGAAGG
[1] = test system: PPARg:RXRa DBDmut IVT, anti-RXR (DBD mutation: RXRa K156A/R161A, NR concentration 270 nM, RXRa partner concentration 90 nM)
Summary of the method: (§1)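 Each nuclear receptor dimer, without ligand, was incubated for 1 h on custom Agilent 4×180K protein-binding microarrays. Binding was detected with antibodies against each partner (one per run), and scanned fluorescence was regression-normalized. The binding z-scores are referenced to random human genomic background probes.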

[2] = test system: PPARg:RXRa IVT, anti-PPARg (NR concentration 270 nM, RXRa partner concentration 90 nM)
Summary of the method: as §1

[3] = test system: PPARg DBDmut:RXRa IVT, anti-PPARg (DBD mutation: PPARg1 K132A/R137A, NR concentration 270 nM, RXRa partner concentration 90 nM)
Summary of the method: as §1

[4] = test system: PPARg DBDmut IVT, anti-PPARg (DBD mutation: PPARg1 K132A/R137A, NR concentration 270 nM)
Summary of the method: as §1

[5] = test system: PPARg homodimer (NR concentration 180 nM)
Summary of the method: as §1

[6] = test system: PXR:RXRa (NR concentration 270 nM, RXRa partner concentration 90 nM)
Summary of the method: as §1

[7] = test system: PXR homodimer (NR concentration 270 nM)
Summary of the method: as §1

[8] = test system: RARa:RXR (NR concentration 270 nM, RXRa partner concentration 90 nM)
Summary of the method: as §1

[9] = test system: RARa homodimer (NR concentration 270 nM)
Summary of the method: as §1

[10] = test system: RARb:RXRa (NR concentration 270 nM, RXRa partner concentration 90 nM)
Summary of the method: as §1

Sequence	PBM binding z-score [1]	PBM binding z-score [2]	PBM binding z-score [3]	PBM binding z-score [4]	PBM binding z-score [5]	PBM binding z-score [6]	PBM binding z-score [7]	PBM binding z-score [8]	PBM binding z-score [9]	PBM binding z-score [10]
CCTAGTTGGTCAGGAGGTCGCACACCGGATATGA	0.576	1.51	-0.0553	-0.0724	1.86	1.24	0.681	1.59	1.17	1.98
CGAACTAGGTCAAGTACAGTGAATCTCCGCACGC	8.4	8.26	1.96	1.97	2.76	1.8	0.0981	2.37	0.517	4.19
CCTTACGGGTCAATCCAGGTTATAGCATCGGAGT	3.11	3.6	0.439	-0.233	1.18	5.42	0.705	3.74	0.489	3.44
ACTCGGAGTACAAAGGTCAGAGCTACGCCAGTGA	0.771	3.83	-0.013	0.136	3.32	4.1	0.393	4.96	2.36	4.39
CCTCGGAGGACAGAAGGTCAGGGCTGTCCGCTTT	-0.131	0.148	-1.5	-1.83	1.43	1.65	-0.651	2.13	0.0268	3.47
TCTTGGAGATCAGCAGGTTAAGAAAGCTGGCCAA	1.35	-0.4	-0.469	-0.467	-0.281	0.203	-0.366	0.266	0.00806	0.0526
TTACCAAGTTGAAAGGTCGTTGATGCACGCCTTG	0.565	1.78	-0.471	0.0768	1.5	3.35	0.56	4.05	0.532	2.34
CCCACTGGGCCAAAGGTCATTGATTCCAATGCTC	4.77	6.2	0.334	-0.118	3.86	5.36	1.81	6.34	1.99	4.39
CGTCCAAGGTCAGAGAGGTCAGTGAGTGCCGAGT	2.89	3.66	-0.0729	-0.219	3.93	6.23	12.6	5.43	2.9	5.37
AGAATGAGGTTATACGTAGATCAGGCAAGAAAGT	3.76	2.33	1.04	0.362	0.366	1.01	0.159	1.51	0.831	1.29
ATATGTAAGTTATCGGGTCATTCAGTTTGCGCAT	2.89	3.27	1.57	1.8	1.64	3.39	6.97	2.93	1.29	2.05
CGAACGAGGGCCTGAGTTGATAGCAAATGCCGAT	-0.653	-0.278	-0.385	-0.392	-1.19	-0.457	-0.641	-0.337	-0.966	-0.393
GTACCAAGGTGAATAGGTCGTTGAGGAGTAGGCG	1.82	2.41	-0.447	-0.52	1.24	0.61	0.0954	1.74	0.334	1.99
TCATATAGCTAAATGCTAGGTGAAAGTCCGATCT	1.45	0.452	0.679	0.932	0.101	0.31	-0.278	0.514	-0.0788	0.00512
TCAAGTAGGTTAGTCGGGGCATTCAGCCAACATA	4.81	4.14	0.386	1.15	1.35	0.801	0.708	0.739	0.814	0.917
CGTTAAAGTTCAAGGTAACGTAACAGAAAGCAGC	0.894	2.08	0.767	0.8	1.94	3.79	2.16	2.94	2.05	4.96
TCGAGTAGGTAAGTCGGGGCATTCAGCCAACATA	1.34	0.805	-1.3	-0.763	-0.452	-0.238	-0.436	-0.22	-0.413	-0.182
AGAACGAGGGCAATGAGTTGATTGCACGGGTGGC	3.14	2.43	0.337	-0.0138	-0.0601	1.65	6.35	0.166	-0.231	1.89
GGTACAGGGTCAGCTAGAGGCCAGAGTATGGAAA	0.482	2.29	0.521	-0.216	2.93	3.37	0.15	4.88	0.0993	4.22
GCTAGCAGGCCATTTGGGTCAATCAATGACGGGC	1.77	1.92	-1.29	-0.902	-0.569	0.511	0.261	0.95	-0.573	1.3
GGGACGAGGGCATTCGAGTTGATAGCATGGCGAT	1.51	1.47	-0.173	0.189	0.254	3.68	1.37	1.08	0.349	2
CCGAGTAGGTTCTGGGGCATTCAGGCAACGGTGA	1.08	1.69	-1.23	-1.34	0.223	-0.868	-0.237	-0.69	-0.226	0.00361
TCTAACAGGCCAGAGGGTCACTCAAGAGGTACGG	1.73	0.466	-0.318	-0.0122	1.11	1.86	-0.0848	2.6	-0.0287	2.27

From the supplement of paper PMC6555819
